Screens from PubChem BioAssay.
POLB inh: blocks human DNA polymerase beta activity; P06746; Pol beta primer extension/strand displacement, fluorescence kinetic; Potency, µM (highest dose often 114 µM), hits mostly inhibitors; 340,000 tested, 1.3% active
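Homogeneous kinetic assay of primer extension and strand displacement by 10 nM Pol beta, preincubated 15 min at room temperature with compound before 50 nM substrate (final) was added. Read at 0 and 10 min; four-parameter Hill fit.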
Pol iota inh: blocks human DNA polymerase iota activity | Q9UNA4 | Pol iota fluorescent replication assay, 10 min | Potency, µM (titrated, usually from 115 µM), most hits filed as inhibitors | 390,000 tested, 1% active | AID 588590
Target sequence (Q9UNA4 whole entry, looked up): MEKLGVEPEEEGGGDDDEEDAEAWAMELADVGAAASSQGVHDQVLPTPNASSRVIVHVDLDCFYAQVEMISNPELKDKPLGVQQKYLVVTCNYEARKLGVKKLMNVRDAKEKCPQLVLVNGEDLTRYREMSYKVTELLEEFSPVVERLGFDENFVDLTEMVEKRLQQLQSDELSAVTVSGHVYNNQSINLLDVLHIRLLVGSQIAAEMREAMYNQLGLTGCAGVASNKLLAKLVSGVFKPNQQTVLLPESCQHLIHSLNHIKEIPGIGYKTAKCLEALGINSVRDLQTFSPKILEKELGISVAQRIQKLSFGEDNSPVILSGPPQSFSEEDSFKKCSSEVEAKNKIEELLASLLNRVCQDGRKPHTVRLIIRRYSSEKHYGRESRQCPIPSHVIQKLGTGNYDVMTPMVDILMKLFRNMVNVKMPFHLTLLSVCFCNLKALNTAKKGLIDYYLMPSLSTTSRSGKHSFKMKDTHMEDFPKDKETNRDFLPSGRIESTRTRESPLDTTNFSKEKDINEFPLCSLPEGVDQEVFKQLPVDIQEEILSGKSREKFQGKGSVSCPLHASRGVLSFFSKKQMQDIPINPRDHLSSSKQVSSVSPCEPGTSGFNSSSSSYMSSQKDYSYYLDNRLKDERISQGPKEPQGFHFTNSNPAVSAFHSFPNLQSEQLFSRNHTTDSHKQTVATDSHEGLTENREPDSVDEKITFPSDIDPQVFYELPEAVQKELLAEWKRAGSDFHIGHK
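Fluorescent replication assay read twice, at 0 min and 10 min after adding 50 nM (final) substrate. Enzyme (10 nM) and compounds were first incubated 15 min at room temperature; enzyme-free buffer wells were negative controls.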
Pol eta inh: DNA polymerase eta (human) inhibition | recombinant Pol eta, fluorescent DNA replication assay | Potency, µM (top dose mostly 114 µM), most hits filed as inhibitors | 390,000 tested, 1.2% active | AID 588591
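Pol eta (10 nM) was preincubated with compounds for 15 min at room temperature, after which fluorescent replication substrate (50 nM final) was added to start the reaction. Fluorescence was read kinetically at 0 and 10 min.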
POLK inh: inhibitors of human DNA polymerase kappa; Potency, µM (highest dose often 107 µM), actives largely listed as inhibitors; Q9UBT6; 400,000 tested, 0.53% active; AID 588579; purified Pol kappa, fluorescent DNA synthesis assay, 10 min
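50 nM final substrate added after 15 min RT preincubation of 10 nM Pol kappa with compound; fluorescence read at 0 and 10 min.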
APEX1 inh: APE1 (human) endonuclease inhibition; recombinant APE1, TAMRA/BHQ-2 abasic DNA cleavage fluorescence; 350,000 tested, 0.35% active; Potency, µM (top dose mostly 65.8 µM), actives largely listed as inhibitors; also: nearly all actives have a fitted effect of over 55% in size
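Quantitative HTS: incision of a TAMRA/BHQ-2 double-stranded substrate bearing a tetrahydrofuran abasic site by 0.75 nM APE1 raises fluorescence. Substrate 50 nM final, added after 15 min compound preincubation at room temperature; progress as third-minus-first kinetic read difference.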
GLS inh: blocks human kidney-isoform glutaminase activity. Potency, µM (highest dose often 45.5 µM), hits mostly inhibitors. 410,000 tested, 0.21% active. GLS enzymatic activity, qHTS titration. AID 624170
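Enzyme dispensed in phosphate buffer (45 mM, pH 8.2, 0.02% Tween-20), compounds pinned in, then 1 mM L-glutamine solution and the glutamate oxidase–HRP–Amplex Red mix added; fluorescence read immediately and again after 30 min at room temperature.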
Of the large screens only hits and unclear results are named; the others gave an inactive call; ! = not active in a repeat. Most compounds without a hit are left out; they make up all but 2.4% or so of the library. Calls follow the shape of the dose curve; as a rule, active = well fitted curve in the direction sought with a large enough effect; inconclusive = small, poorly fitted or top-dose-only effect, or another doubt; inactive = no such curve, though single readings can be large; an effect the other way counts as inactive or inconclusive.

CCOc1ccc(CCNC(=O)Cn2c(-c3nonc3N)nc3ccccc32)cc1OCC	none
CCOC(=O)C1=C(C)N=c2s/c(=C/c3ccco3)c(=O)n2C1c1cccc(OC)c1 (stereo unspecified)	POLB inh 32µM, Pol iota inh inconclusive, Pol eta inh inconclusive
O=C(NN=Cc1ccc(O)cc1)c1ccccc1NS(=O)(=O)c1cccs1	none (no result: POLB inh)
Cc1ccc(NC(=O)COC(=O)c2ccc3c(c2)NC(=O)C2CCCN32)cc1 (stereo unspecified)	Pol iota inh 7.9µM
c1coc(-c2ccc3nncn3c2)c1	GLS inh 6.31µM (no result: POLB inh, Pol iota inh, Pol eta inh, POLK inh, APEX1 inh)
CCn1cc(C(=O)Nc2ncccc2O)c(=O)c2cc(F)c(N3CCN(C(=O)c4ccco4)CC3)cc21	Pol iota inh 70.8µM
CCc1ccc(CNC(=O)C2CCCN(c3nnc(C)c4c(C)n(-c5ccccc5)nc34)C2)cc1 (stereo unspecified)	POLB inh 50.1µM!, Pol eta inh inconclusive
Cn1ncc(C#N)c1/N=C/N1CCCC1	POLB inh 89µM
Cc1ccccc1Cn1c2ccccc2c2cnn(CC(=O)NC(C)CCc3ccccc3)c(=O)c21 (stereo unspecified)	none (no result: APEX1 inh)
CC(=O)N1CCCc2cc(S(=O)(=O)CCC(=O)N3CCN(c4cccc(C)c4)C(C)C3)ccc21 (stereo unspecified)	POLB inh inconclusive, APEX1 inh inconclusive
Cc1c(N=C2C=CC(=O)c3ccccc32)c(=O)n(-c2ccccc2)n1C	POLB inh inconclusive, Pol iota inh inconclusive, Pol eta inh 44.7µM, GLS inh inconclusive
COc1cc(NS(=O)(=O)c2c(C)nc3sc(C)c(C)n3c2=O)cc(OC)c1	none (no result: APEX1 inh)
NC(=O)Cc1ccc(Nc2nnc(-c3ccc(O)cc3)c3ccccc23)cc1	Pol eta inh inconclusive, GLS inh 11.2µM
O=S(=O)(c1ccc(Cl)cc1)N1CCCC(c2nc(-c3ccc(F)cc3)no2)C1 (stereo unspecified)	none (no result: POLB inh)
CCc1cccc(N2C(=O)N(CC(=O)NCc3cccc(OC)c3OC)c3ccccc3S2(=O)=O)c1	none (no result: APEX1 inh)
COc1cc(/C=N\NC(=O)CNC(=O)C(c2ccccc2)c2ccccc2)ccc1O	APEX1 inh inconclusive, GLS inh 11µM
Cc1[nH][nH]c(=O)c1C(c1ccc(-c2ccc(Cl)c(Cl)c2)o1)c1c(C)[nH][nH]c1=O	Pol iota inh 3.5µM, Pol eta inh inconclusive, APEX1 inh inconclusive
CCOc1ccccc1NC(=O)c1cc(-c2ccncc2)nc2c(Cl)cccc12	POLB inh 16µM
O=C(Nc1ccc(S(=O)(=O)Nc2nccs2)cc1)c1ccc(N2C(=O)c3ccccc3C2=O)cc1	POLB inh 22.4µM, Pol iota inh 70.8µM, Pol eta inh inconclusive, POLK inh inconclusive
COc1cccc2c1C(=O)c1c(O)c3c(c(O)c1C2=O)C[C@@](O)(C(=O)CO)C[C@@H]3O[C@H]1C[C@H](N)[C@H](O)[C@H](C)O1	POLB inh 8.9µM, Pol eta inh 45µM, POLK inh 27µM!, APEX1 inh 7.1µM
CCc1nnc(NS(=O)(=O)c2ccc(N/C=C\C(=O)c3cccc4ccccc34)cc2)s1	Pol eta inh 44.7µM
CCN1CCN(Cc2ccc(NC(=O)c3ccc(C)c(/C=C/c4cnc(Nc5cc(N6CCNCC6)nc(C)n5)cn4)c3)cc2C(F)(F)F)CC1	Pol iota inh inconclusive, Pol eta inh 79.4µM, APEX1 inh inconclusive
Cc1cccc(N2CCN(C(=O)c3cn4ccccc4n3)CC2C)c1 (stereo unspecified)	APEX1 inh inconclusive
COc1ccc(C(=O)Nc2nc(-c3ccc([N+](=O)[O-])cc3)c(-c3ccccc3)s2)cc1	none (no result: POLB inh, APEX1 inh)
CC1CCCN(S(=O)(=O)c2cc(C(=O)NCc3ccco3)ccc2Cl)C1 (stereo unspecified)	none (no result: POLB inh)
COCCNc1nc(-c2cc(C)c(C)cc2C)cs1	GLS inh 12.6µM
CN(C)S(=O)(=O)c1cccc(NC(=S)Nc2ccc(Cl)cc2Cl)c1	none
COc1ccc(C(=O)O/N=C(\N)c2ccc(Br)cc2)cc1	none
O=c1ccc(C(F)(F)F)cn1Cc1cc(=O)n2cc(Br)ccc2n1	POLB inh 13µM, Pol iota inh inconclusive, POLK inh inconclusive
COc1cc(N)c(Cl)cc1C(=O)OCCCN1CCCCC1	none (no result: POLB inh, Pol iota inh, Pol eta inh, GLS inh)
O=C(OCc1cc(=O)n2c(n1)sc1ccccc12)c1cccc(O)c1	POLB inh 22.4µM, Pol iota inh 44.7µM, Pol eta inh inconclusive, POLK inh 50.1µM
CCC(=O)c1ccc(OCC(=O)N2CCN(S(=O)(=O)c3ccc(Cl)s3)CC2)cc1	Pol iota inh inconclusive, Pol eta inh 45µM, POLK inh inconclusive (no result: POLB inh)
CC(=O)OC(COc1ccccc1)Cn1cnc2ccccc21 (stereo unspecified)	POLB inh inconclusive
O=Cc1cc2cc3c(cc2nc1Cl)OCCO3	none
Cc1nnc(N/N=C/c2cc(C)n(-c3ccc(F)cc3)c2C)n1N	Pol iota inh inconclusive, GLS inh inconclusive
CCn1c(=O)c(C(=O)NCc2cccnc2)c(O)c2ccccc21	none
CCCCCCCC[N+](C)(C)CCCCCCCC	none (no result: POLB inh, Pol iota inh, Pol eta inh, POLK inh, APEX1 inh)
Cc1nnc(N2CCC(C(=O)NCc3ccc(F)cc3)CC2)c2nn(-c3ccc(Cl)cc3)c(C)c12	POLB inh 79.4µM (no result: APEX1 inh)
CCCCCCN=C(C)c1ccccc1O	none
C#CCSc1nsc(SCC#C)c1C#N	POLB inh 45µM, Pol iota inh 20µM, Pol eta inh 18µM, POLK inh inconclusive, APEX1 inh inconclusive
CCCNc1c(F)c(F)c2c(C)c3ccccc3nc2c1F	Pol iota inh 7.94µM, POLK inh 79.4µM
COc1ccc(S(=O)(=O)c2c(N)n(Cc3ccco3)c3nc4ccccc4nc23)cc1	POLB inh inconclusive, Pol iota inh 7.9µM, Pol eta inh 7.9µM, POLK inh 25µM
C[c-]1[c-](C)[c-](C)[c-](C)[c-]1C.[Fe].c1cc2nccc(N3CCCC3)[c-]2c1 (stereo unspecified)	POLB inh 4.47µM!, Pol iota inh 10µM!, Pol eta inh 20µM!, POLK inh inconclusive, APEX1 inh 2.82µM!, GLS inh 12.6µM!
COc1ccc(/C=N/NC(=O)c2ccc(-n3cnnn3)cc2)cc1	none (no result: POLB inh)
Cc1cccc(N2CCN(C(=O)CCS(=O)(=O)c3ccc(Br)cc3)CC2C)c1 (stereo unspecified)	POLB inh 25.1µM, Pol iota inh 44.7µM, Pol eta inh inconclusive, POLK inh 89.1µM
Cc1cccn2c(=O)c3cc(S(=O)(=O)c4ccc(F)cc4)c(=N)n(Cc4ccco4)c3nc12	POLB inh inconclusive, Pol iota inh 11.2µM, POLK inh inconclusive
Cc1oc2c(cc(NS(=O)(=O)c3ccc(F)cc3)c3ccccc32)c1C(=O)O	Pol iota inh inconclusive, Pol eta inh inconclusive
CC[C@]12c3[nH]c4ccc(Cl)cc4c3CCN1C(=O)[C@@H](CC(=O)NCCCn1ccnc1)C[C@@H]2C(=O)N1CCN(C(=O)C2CC2)CC1	Pol iota inh 89.1µM (no result: POLB inh)
C=CCn1c(COc2ccccc2F)nnc1SCC(=O)NC(=O)NCc1ccco1	POLB inh 40µM, Pol iota inh 32µM, Pol eta inh inconclusive, POLK inh inconclusive, APEX1 inh inconclusive
COc1ccc(Cn2c3nc4ccccc4nc3c3c(=O)n(Cc4ccco4)c(C)nc32)cc1	POLB inh 10µM, APEX1 inh inconclusive (no result: Pol iota inh, Pol eta inh, POLK inh, GLS inh)
COc1ccc(-c2ccc(CN3C(C)C(=O)N(Cc4cn(CCC5OCCO5)nn4)CCS3(=O)=O)cc2)cn1 (stereo unspecified)	none (no result: POLB inh, Pol iota inh, POLK inh, APEX1 inh)
Cc1ccc(C2=NN=C(NC(=O)CSc3nnc4c5ccccc5n(C)c4n3)SC2)cc1	POLB inh 35.5µM, Pol eta inh inconclusive
O=[N+]([O-])c1cccc2c3c([nH]c12)CCCC3	none
